TCR act: Activators of T cell receptors: qHTS campaign. 330,000 tested, under 10 active. Potency, µM (highest dose often 9.22 µM), inactives show top-dose activation of IL-2 secretion, actives largely listed as activators. primary human leukocytes, anti-CD3, IL-2 HTRF, 48 h. AID 504894, 2011; also: % of control where 0% means no effect
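Compounds are tested in HTS on primary human leukocytes co-incubated with a-CD3 beads for 48 hr. IL-2 output is measured by time-resolved FRET.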
BRCA1 expr up: qHTS Assay to Identify Small Molecule Activators of BRCA1 Expression. MCF7-BRCA1-FFLuc reporter, luminescence, 48 h; response scale: scaled: vehicle 0%, 10 µM genistein 100%. Potency, µM (titrated, usually from 46.1 µM), inactives show at the highest dose activation, usual class: activators. actives 1.1% (n = 380,000). AID 624202, 2012; also: potency is read from the fitted curve at half-maximal effect; nearly all actives have a fitted effect of over 80% in size
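Quantitative HTS in MCF7 cells stably reporting BRCA1 expression via firefly luciferase. Compound treatment lasts 48 h at 37 °C in phenol-red free MEM. Activation is expressed relative to genistein at 10 microM and DMSO.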
IL2 activator: qHTS of IL-2 Activators; IL-2 activation reporter assay, cell-based qHTS; stimulated with anti-CD3/CD4/CD28 beads; in transgenic mouse T cells; activation, % (series mostly up to about 46 µM); actives 0.065% (n = 360,000); AID 652025, 2013; in the data active = activation above about 50%; inconclusive = mostly about 30% to 49%; also: 0% is about no effect
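Screening format: compound pinned onto unstimulated transgenic mouse T cells, 60 min incubation, then anti-CD3/anti-CD4/anti-CD28 bead stimulation for 18 hours at 37 degrees C, followed by EGFP and DsRed detection.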
Mito fusion yeast: qHTS Assay for Small Molecule Inhibitors of Mitochondrial Division or Activators of Mitochondrial Fusion; S. cerevisiae fusion-defective mutant growth rescue, CellTiterGlo 48 h; Potency, µM (doses to about 46.1 µM), inactives show at the top dose growth rescue (activation), usual class: activators; actives 0.23% (n = 320,000); also: potency is read from the fitted curve at half-maximal effect; % of control where 0% means no effect; nearly all actives have a fitted effect of over 45% in size
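Yeast fusion mutant, YPEG (non-fermentable carbon), compound, 48 h at 37C non-permissive; CellTiterGlo added, 10 min RT, luminescence read. Rescued growth = division inhibition.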
p53 reactivator: qHTS assay for re-activators of p53 using a Luc reporter; H1299 p53-A138V BP100-luciferase reporter, luminescence, 24 h; Potency, µM (series often up to 92.2 µM), for inactives: top-dose activity change, positive = activation, usual class: activators; actives 0.063% (n = 320,000); AID 504706, 2011; also: potency is read from the fitted curve at half-maximal effect; % of control where 0% means no effect; nearly all actives have a fitted effect of over 45% in size
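H1299 (p53-null), stable ts p53-A138V + BP100-Luc; 1000 cells/well, Opti-MEM/10% FBS; cpd 4 pt, 1:5; 24 h, 37 deg C, 5% CO2; detection reagent 10 min RT; luminescence.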
* marks the source's active call; other numbers are inactive results; ? = inconclusive; . = no result shown; ! = a repeat was not active; [ ] = remark or other dose. An excerpt weighted towards active compounds, which were near 1.3% of everything screened. Unless noted, calls follow the shape of the dose curve; as a rule, active = well fitted curve in the direction sought with a large enough effect; inconclusive = small, poorly fitted or top-dose-only effect, or another doubt; inactive = no such curve, though single readings can be large; an effect the other way counts as inactive or inconclusive.

SMILES	TCR act	BRCA1 expr up	IL2 activator	Mito fusion yeast	p53 reactivator
Cc1ccc(CNC(=S)NC2CCCCC2)cc1	-1%	1%	-3	-15%	18%
CC(CC(=O)c1cccs1)CC(=O)c1cccs1	-8%	13µM*	1	4%	?
Cn1ccnc1SCC(=O)Nc1ccc2nc(SCC(=O)NC3CC3)sc2c1	-3%	3.5µM*	1	0%	?
CC(=O)N1CCN(c2ccc(NC(=O)c3ccc(Cl)cc3)cc2)CC1	-1%	1%	4	0%	.
CC1=Nc2cc(C(=O)NCCc3ccc(Cl)cc3)ccc2Sc2c(C)ccc(C)c21	.	-69%	.	.	.
CCOCC(=O)Nc1nc2ccccc2s1	1%[46.1 µM]	7.9µM*	4	1%	?
O=C(Nc1nc2ccccc2s1)c1ccccc1[N+](=O)[O-]	-4%	69%	2	-1%	28µM*
Cc1cc(NC(=O)/C=C/c2ccccc2)no1	1%	?	-3	-3%	?
Cc1cc(N2CCOCC2)ccc1/C=C1\SC(=O)N(C(C)C)C1=O	4%	?	?	0%	15%
COc1cccc(C(=O)Nc2cnn(C(C)C)c2)c1	.	3.5µM*	-1	-5%	?
O=S(=O)(Nc1cccc2cccnc12)c1cccs1	.	-70%	.	.	.
c1ccc(-n2nnc(-c3cccnc3)n2)cc1	0%	7.9µM*	-1	0%	?
COc1cc(C(=O)N/N=c2/sc3ccccc3n2C)cc(OC)c1OC	-2%	-24%	-1	-3%	9%
N/C(=N\OC(=O)c1ccco1)c1cccc(Br)c1	0%	-32%	-1	2%	23%
COc1ccc(N=C2C(=S)N(c3ccc(OC)cc3)C(=NS(=O)(=O)c3ccccc3)N2c2ccccc2)cc1	4%	3.5µM*	-1	.	.
COc1cc(-c2noc(-c3ccc(NCc4cccnc4)c([N+](=O)[O-])c3)n2)cc(OC)c1OC	.	-1%	.	.	.
CC(=O)N/C(=C/c1ccccc1)c1ccncc1	.	104%	.	.	.
CC(=O)c1cccc(NC(=O)c2cnn3ccccc23)c1	7%	3.5µM*	-3	-2%	?
OC(Cn1cncn1)(c1ccc(F)cc1)c1ccc(Cl)cc1 (stereo not given)	-2%	-11%	0	7.1µM*	-6%
O=c1cc2c(nn1Cc1ccccc1Cl)-c1ccccc1CC2	-2%	13%	0	20µM*	-3%
Nc1ccc2nc(-c3ccc(N)c(Cl)c3)[nH]c2c1	7%[46.1 µM]	4.5µM*	0	-2%	?
Cc1nc2nc(SCc3ccccc3)nn2c(C)c1C	-8%	92%	2	10%	?
O=C(CCCN1CCC(O)(c2ccc(Br)cc2)CC1)c1ccc(F)cc1	-3%	11%	0	25%	0%
CC(=O)c1ccc(NC(=S)NCCc2cccc(Cl)c2)cc1	.	3.2µM*	0	28%	2%
CC(=O)c1cccc(Nc2ccc(-c3ccccc3F)nn2)c1	-5%	11µM*	0	11%	10%
SMILES	TCR act	BRCA1 expr up	IL2 activator	Mito fusion yeast	p53 reactivator
O=C(Cc1cccc(F)c1)NO	.	-14%	.	.	.
O=c1cc(O)c2c([nH]1)CCC2	.	7%	.	.	.
COc1ccc(-n2c(=O)/c(=C\c3cccs3)s/c2=C(/C#N)C(=O)NCCN2CCOCC2)cc1	-2%	0%	137*	-11%	1%
c1ccc(CSc2nnc(-c3cccnc3)o2)cc1	3%[46.1 µM]	7.9µM*	-1	9%	?
COc1ccc(-n2sc3ccccc3c2=O)cc1	.	12%	-4	.	.
CCCCn1cnc2c(SCc3ccccc3)nc(N)nc21	1%	7.1µM*	-1	.	.
CCOC(=O)c1c(NC(=O)/C=C/c2ccc(C)o2)sc(C)c1C	-3%	-82%	-3	0%	-6%
CN(C)c1ccc(-c2nc3ccc(Cl)cn3c2Nc2ccc3c(c2)OCCO3)cc1	.	10µM*	.	.	.
COc1ccc(CCn2nc(C)c([N+](=O)[O-])c2C)cc1	-1%	8.9µM*	0	0%	28%
Cc1ccc2nc(NCc3ccccc3)c(C=NCc3ccccc3)c(=O)n2c1	1%[46.1 µM]	13µM*	-3	7.9µM*	15%
COc1ccc(C(=O)NCCc2c[nH]c3ccccc23)cc1	0%	5.6µM*	-3	-4%	-7%
Cc1cc(NC(=O)Nc2ccc(C)c(C)c2)no1	-3%	7.9µM*	6	12%	5%
O=c1cc2nc(-c3ccccc3F)nc(SCc3ccc(Br)cc3)n2[nH]1	.	0%	.	.	.
COc1ccc(OC)c(CCNC(=O)c2cnn(-c3ccccc3)c2-n2cccc2)c1	.	-42%	.	.	.
c1csc(-c2ccc3ccccc3n2)c1	-2%	7.1µM*	1	1%	17%
COc1ccc(NC(=O)c2ccccc2C)cc1	0%	76%	-2	-1%	6%
O=C(C[n+]1ccccc1Br)c1ccc(O)c(O)c1	.	1%	.	.	.
O=C(/C=C/c1ccc(OC(F)F)cc1)Nc1cccc(S(=O)(=O)NC2=NCCCCC2)c1	10%	-17%	-6	-5%	-4%
CC(=O)c1ccc(NC(=O)CSc2nccn2C)cc1	3%	11µM*	0	-4%	5%
COc1ccccc1OCCC(=O)N1CCN(c2ccccc2OC)CC1	3%	3%	2	0%	-1%
CCCCOc1ccc(C(=O)O)cc1	-3%	11%	0	4%	-4%
CCN(CC)C(=O)/C=C/c1ccccc1	11%	55%	0	-1%	?
CCOC(=O)c1cnn(-c2ccc(C)cc2)c1N	-3%	11µM*	3	1%	15%
COc1ccc(C2Nc3ccccc3C(=O)N2c2ccc(F)cc2)cc1COc1ccc(NC(C)=O)cc1 (stereo not given)	.	56%	.	.	.
O=C(C[n+]1ccccc1)c1ccc(I)cc1	.	17%	.	.	.
SMILES	TCR act	BRCA1 expr up	IL2 activator	Mito fusion yeast	p53 reactivator
O=C(NCCC(=O)N1CCc2ccccc21)c1ccco1	-3%	8.9µM*	2	0%	?
Cc1ccccc1/C=C/c1cc[n+](C)cc1	1%	-6%	-1	-3%	8%
CCN(CC)c1ccc(NC(=O)c2cc(Cl)ccc2OC)cc1	15%	-47%	-3	14%	2%
O=C(Cn1nc(C(F)(F)F)c2c1CCCC2)Nc1ccc(Br)cc1	.	.	.	-6%	.
Cc1ccccc1OCC(=O)NCC(=O)OCc1ccc2ccccc2c1	.	4%	.	.	.
C#CCN1C(=O)S/C(=C\c2ccc(N3CCOCC3)cc2C)C1=O	-5%	74%	203*	-4%	15%
O=C(COC(=O)c1c[nH]c2ccccc12)NC1CCCC1	1%	7%	0	-1%	12%
Nc1c2c3c(sc2nc(=O)n1N)CCCC3	0%	-12%	0	1%	-3%
